MARV entry inh: inhibitors of Marburg virus binding or entry into cells; AID 720532; 6.5% of 18,000 active; Marburg virus pseudotype entry/binding inhibition, cell-based; Potency, µM (doses to about 49.2 µM), actives largely listed as inhibitors
Lassa entry: inhibitors of Lassa virus binding or entry into cells; Lassa virus pseudotyped entry inhibition, cell-based qHTS; Potency, µM (highest dose often 49.2 µM), most hits filed as inhibitors; 4.1% of 18,000 active
Each line names hits and unclear results; the compound was inactive in the other large screens; ! = not confirmed by another sample. An excerpt weighted towards active compounds, which were near 8.6% of everything screened. Calls come from the whole dose curve; tested in HEK293 cells.

CC(=O)O[C@H]1C[C@H](O[C@H]2[C@@H](O)C[C@H](O[C@H]3[C@@H](O)C[C@H](O[C@H]4CC[C@@]5(C)[C@H](CC[C@@H]6[C@@H]5C[C@@H](O)[C@]5(C)[C@@H](C7=CC(=O)OC7)CC[C@]65O)C4)O[C@@H]3C)O[C@@H]2C)O[C@H](C)[C@H]1O[C@@H]1O[C@H](CO)[C@@H](O)[C@H](O)[C@H]1O	MARV entry inh inconclusive, Lassa entry 0.05µM
Fc1ccc(-c2nn3ncccc3c2-c2ccnc(Nc3ccc4c(c3)OCCO4)n2)cc1	MARV entry inh 0.89µM, Lassa entry inconclusive
O=C(NCCN1CCOCC1)c1cnn(-c2ncc3c(n2)-c2ccccc2CC3)c1C1CC1	MARV entry inh inconclusive
c1ccc(CCc2nc(-c3ccccc3)oc2Nc2ccc3ccccc3c2)cc1	none
COC(=O)c1ccc(CN2C(=O)[C@@]3(CC(C)=CC[C@@H](C)O3)c3ccccc32)cc1	none
O=C(C1CCCCC1)N1C[C@@H](n2cc(-c3ccc(F)cc3)nn2)[C@@H](O)C[C@@H]1c1ccccc1	none (no result: Lassa entry)
C#C[C@]1(O)CC[C@H]2[C@@H]3CCC4=CC(=O)CCC4=C3C=C[C@@]21CC	Lassa entry inconclusive
COc1ccc(CN2CCOc3c(cc(-c4ccc(OC)nn4)cc3OC)C2)c(O)c1	none
C[CH2][Hg][S]c1ccccc1C(=O)O	MARV entry inh inconclusive, Lassa entry 1.1µM
CCC(=O)C[C@@H](NC(=O)OC)c1ccc(F)cc1	none
CC(C)NC[C@@H](O)COc1cccc2[nH]ccc12	none
O=S1(=O)CC(N2CCN(CCO)CC2)CN1CCc1ccccc1 (centres undefined)	none
CN1[C@@H](C[C@@H](O)c2ccccc2)CCC[C@@H]1C[C@H](O)c1ccccc1	MARV entry inh inconclusive
COC(=O)C1=C(C(=O)OC)[C@@H]2N(Cc3ccccc3)c3ccccc3[C@@]23C[C@@H](C(=O)OC)N(C(=O)NCCBr)C3=N1	none
COC(=O)N[C@@H](C=Cc1ccccc1)C[N+](=O)[O-]	none
CC(C)[C@@H]1NC(=O)[C@@H](Cc2ccccc2)NC(=O)[C@H](CC(=O)O)NC(=O)CNC(=O)[C@H](CCCN=C(N)N)NC1=O	none
Nc1ccc(O)c(C(=O)O)c1	MARV entry inh inconclusive
C#CCCCON=C1C[C@@H](O)[C@H](O)[C@H]2[C@@H]3C(=O)N(C[C@@H]4CCCO4)C(=O)[C@@H]3CC[C@@H]12	none
CCn1c(-c2nonc2N)nc2cnc(Oc3cccc(NC(=O)c4ccc(N(C)C)cc4)c3)cc21	none
CCCNC(=O)OC[C@H]1O[C@H](CCON=CC[C@@H]2C=C[C@H](OC(C)=O)[C@@H](COC(C)=O)O2)C=C[C@H]1Oc1ccc(OC)cc1	none (no result: Lassa entry)
Nc1ncn([C@@H]2O[C@H](CO)[C@@H](O)[C@H]2O)c(=O)n1	MARV entry inh inconclusive, Lassa entry 6.3µM
C=CC[C@@](C(C)=O)(C(=O)OC)[C@@H](NC(=O)OC)c1ccccc1	none
COC(=O)[C@H]1C(OC)[C@@H](OC(=O)c2cc(OC)c(OC)c(OC)c2)C[C@@H]2CN3CCc4c([nH]c5cc(OC)ccc45)[C@H]3C[C@H]21 (some centres undefined)	none
Fc1ccc(-c2ncn(C3CCNCC3)c2-c2ccnc(Oc3ccc(Oc4ccccc4)cc3)n2)cc1	MARV entry inh 8.9µM, Lassa entry inconclusive
CC1CC(C)C(=O)[C@H](C(O)CC2CC(=O)NC(=O)C2)C1 (some centres undefined)	MARV entry inh 2.5µM, Lassa entry 5.6µM
O=S(=O)(O)c1cc(N=C=S)ccc1/C=C/c1ccc(N=C=S)cc1S(=O)(=O)O	none
CC(=O)c1ccc2c(c1)N(CCCN1CCN(CCO)CC1)c1ccccc1S2	MARV entry inh 10µM, Lassa entry 28µM
Cc1nc(-c2ccc(OCC(C)C)c(C#N)c2)sc1C(=O)O	MARV entry inh inconclusive, Lassa entry 7.9µM
[Cl-].[Cl-].[Hg+2]	MARV entry inh 2.8µM, Lassa entry 3.2µM
Cc1nc2ccccn2c(=O)c1CCN1CCC(C(=O)c2ccc(F)cc2)CC1	MARV entry inh inconclusive
Nc1ccccc1C(=O)C=Cc1ccc2c(c1)OCO2	none
CC(C)[C@@H](OCc1ccccc1)[C@H](C)C=NO[C@H](C)c1cn([C@H](CO)Cc2ccccc2)nn1	none
COC(=O)[C@H]1[C@H]2C[C@@H]3c4[nH]c5ccccc5c4CCN3C[C@H]2C[C@@H](OC(=O)c2cc(OC)c(OC)c(OC)c2)[C@@H]1OC	MARV entry inh inconclusive, Lassa entry 3.5µM
CCCCCCCCCCCCCCCC(=O)OC[C@H](O)[C@H]1OC(=O)C(O)=C1O	none
CC[C@H](C)[C@H]1O[C@]2(CC[C@@H]1C)C[C@@H]1C[C@@H](C/C=C(\C)[C@@H](O[C@H]3C[C@H](OC)[C@@H](O[C@H]4C[C@H](OC)[C@@H](O)[C@H](C)O4)[C@H](C)O3)[C@@H](C)/C=C/C=C3\CO[C@@H]4[C@H](O)C(C)=C[C@@H](C(=O)O1)[C@]34O)O2	MARV entry inh inconclusive, Lassa entry 14µM
COc1cc2nc(N3CCN(C(=O)C4COc5ccccc5O4)CC3)nc(N)c2cc1OC (centres undefined)	MARV entry inh inconclusive
CNCCNS(=O)(=O)c1cccc2cnccc12	none

Screening results: PubChem, National Center for Advancing Translational Sciences (NCATS)
